Several values for one entry are separate records, joined by “and”; a condition that tells them apart may be missing. Identical values can stand only once. Activity calls are given as the source filed them. How the source made its calls: active means hit-call score of the fitted dose curve at least 0.9, where 1 is the maximum; inactive means score below 0.9.
read-out: Urokinase-type plasminogen activator receptor (uPAR), PLAUR (gene 5329); experiment: BSK_4H_uPAR: BioMAP Diversity Plus: 4H Assay for Urokinase-type plasminogen activator receptor (uPAR) Biomarker Activity (AID 2283030); conditions: primary human endothelial cells (HUVEC); actives raise or lower the signal
Procedure: BSK_4H is a cell-based, multiplexed-readout assay that uses umbilical vein endothelium, a human vascular primary cell, with measurements taken at 24 hours after chemical dosing in a 96-well plate.BSK_4HAR is an assay component measured in the BSK_4H assay. It measures uPAR antibody related to regulation of gene expression using ELISA technology.Data from the assay component BSK_4HAR was analyzed into 1 assay endpoint. This assay endpoint, BSK_4HAR, was analyzed with bidirectional fitting relative to DMSO as the negative control and baseline of activity. Using a type of binding reporter, gain or loss-of-signal activity can be used to understand changes in the signaling as they relate to the gene PLAUR. Furthermore, this assay endpoint can be referred to as a primary readout, because this assay has produced multiple assay endpoints where this one serves a signaling function. To generalize the intended target to other relatable targets, this assay endpoint is annotated to the cytokine intended target family, where the subfamily is plasmogen activator.
The levels of cell surface (or secreted, indicated by the prefix "s") biomarker endpoints were measured by ELISA. Overt cytotoxicity to cells in confluent adherent cultures (all systems other than the BT system) was assessed by measuring total protein levels using sulforhodamine B (SRB) staining in parallel cultures at the time of biomarker measurements, indicated as SRB endpoints. For proliferation assays for adherent cell types, individual cell types are cultured at sub-confluence and relative cell numbers quantified by SRB staining at time points optimized for each system (48 h: 3C and CASM3C systems; 72 h: BT and HDF3CGF systems; 96 h: SAg system). SRB was performed by staining cells with 0.1% SRB after fixation with 10% TCA and reading wells at 560 nm.Viability and proliferation of PBMC (T cells) was quantified by Alamar Blue reduction for the SAg and BT systems. For PBMC viability (referred to as PBMC Cytotoxicity within the assay endpoint names), cells were plated (75,000/well in a 96-well plate) and then chemical samples added for 1 h before addition of activators, SEB and TSST-1 (20 ng/mL final concentration each). Cells were incubated for 90 h. Then, Alamar Blue (20 uL/well) (Invitrogen, Cat DAL1100) was added for 6 h, and the plates were read with a fluorescence microplate reader at 546/580 nm (excitation/emission). For PBMC proliferation, cells were plated and activated as above but incubated for only 16 h prior to addition of Alamar Blue. Plates were read after 6 h.

SMILES | outcome | AC50
O=C(Cl)c1c(Cl)c(Cl)c(C(=O)Cl)c(Cl)c1Cl | inactive | 
C=CCCCCCCCCC=O | inactive | 
COC(OC)(C(=O)c1ccccc1)c1ccccc1 | inactive | 
C=CC(=O)OCCCCCCCC(C)C | inactive | 
Nc1nc(N)nc(-c2ccccc2)n1 | inactive | 
CCCCCCCCCCCC(C)=O | inactive | 
c1ccc2c(c1)[nH]c1ccccc12 | inactive | 
CC(c1cc(C(C)(C)C)cc(C(C)(C)C)c1O)c1cc(C(C)(C)C)cc(C(C)(C)C)c1O | inactive | 
CC(CCC(=O)O)(c1ccc(O)cc1)c1ccc(O)cc1 | inactive | 
CC/C=C\CCOC(=O)c1ccccc1O |  | 21.1 µM (active)
CCCCCC1=CCCC1=O | inactive | 
CCCCCCCO | inactive | 
c1ccc2sc(SSN3CCOCC3)nc2c1 |  | 6.7 µM (active)
CC=C(C)C(C)=O | inactive | 
CCCCCCCCCCCC(=O)N(C)CC(=O)O |  | 19.5 µM (active) and 13.4 µM (active)
C=CC(=O)OCCCCCCOC(=O)C=C |  | 20 µM (active)
CCCC(C)C(=O)OCC (stereo not given) | inactive | 
CC(C)CCCCCOC(=O)CS | inactive | 
Oc1c(Cl)cc(Cl)c(Cl)c1Cl |  | 20 µM (active)
CC(C)C(=O)OCCc1ccccc1 | inactive | 

SMILES | outcome | AC50
C=C(C)C(=O)OCCCCCCCCCCCC | inactive | 
C=CC(=O)NC(C)(C)C | inactive | 
O=C1CCCCCCCCCCC1 | inactive | 
CCCCCCOC(=O)CCCCC(=O)OCCCCCC | inactive | 
CCCCCCCCC(CO)CCCCCC (stereo not given) |  | 2.51 µM (active)
CC1=CC=C(C(C)C)CC1 | inactive | 
CCC1(C)C(=O)N(Cl)C(=O)N1Cl (stereo not given) | inactive | 
Cc1c(O)cccc1O | inactive | 
C=CC(=O)OCC(C)OCC(C)OCC(C)OC(=O)C=C (stereo not given) |  | 31.1 µM (active)
Fc1ccc(Br)cc1 | inactive | 
COc1ccc(C(=O)/C(Br)=C\C(=O)O)cc1 |  | 32.5 µM (active) and 32.2 µM (active)
C[N+](C)(C)CCCNS(=O)(=O)C(F)(F)C(F)(F)C(F)(F)C(F)(F)C(F)(F)C(F)(F)C(F)(F)C(F)(F)F | inactive | 
CC(C)[N+](C)(CCOC(=O)C1c2ccccc2Oc2ccccc21)C(C)C | inactive | 
O=C(Oc1ccccc1)c1ccccc1C(=O)Oc1ccccc1 | inactive | 
CCOC(=O)C1=NN(c2ccc(Cl)cc2Cl)C(C)(C(=O)OCC)C1 (stereo not given) | inactive | 
CC(Cl)COP(=O)(OCC(C)Cl)OCC(C)Cl (stereo not given) | inactive | 
Nc1cccc(N)n1 | inactive | 
O=C(O)C(F)(F)C(F)(F)C(F)(F)C(F)(F)C(=O)O | inactive | 
CCc1cccc(C)c1N(C(=O)CS(=O)(=O)O)C(C)COC (stereo not given) | inactive | 
C1CNCCN1 | inactive | 

Source: PubChem BioAssay (EPA / NIEHS)
